About 83,000 compounds went through this panel and 20% of them were active in at least one assay; those are over-represented in the sample as a whole.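 Single-concentration screen, 48 h exposure, 96-well plates. Endpoint: percent growth. Below 10 = active.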 Values without a mark were called inactive. The source made the active and inactive calls.

Among the data in PubChem BioAssay (NCI) are growth values, retold here.

The subject of this assay is HL-60(TB) leukemia. Put plainly: NCI-60 one-dose screen, 48 h (100 = growth as untreated, 0 = no growth, -100 = all killed). As to conditions: 10 µM unless noted.
As for `CCCSc1nc(NCCc2c[nH]c3ccccc23)c(C#N)c(-c2ccccc2)n1`, the growth was 70.4%.
For `Cn1cc(-c2cc3nc(-c4cn(C)c5ncccc45)cc(N)n3n2)c2cc(F)ccc21` the value was 7.11% (active); for `Cc1ccc(C(=O)Nc2cc(-c3ccncc3)cc(C(F)(F)F)c2)cc1C#Cc1cnc2cccnn12`, 16.8%.
As for `O=c1nc(-c2ccccc2)cc(-c2cc3ccccc3nc2Cl)[nH]1`, the growth was -34.7% (active).
Next, `N#CC1=C(c2cccs2)Nc2c(c(-c3ccccc3)nn2-c2ccccc2)C12C(=O)Nc1ccc(Cl)cc12` (centres undefined): -4.48% (active); `COc1ccc(OC)c(Cn2cc(C#N)c(N)c2C(=O)c2ccc(Br)cc2)c1`: 20.7%; `C#CCOc1ccc(/C=N/Nc2nc(-c3ccc(F)cc3)cs2)cc1OC`: 25.2%.
In the case of `COC(=O)c1cc(C(=O)C(F)(F)F)n2c3ccccc3c3ccccc3c12`, the growth was 99.5%.
Next, `O=C(N/N=C/c1ccc(-c2ccc(O)cc2)s1)c1[nH]c2ccc(Br)cc2c1-c1ccccc1`: -12.4% (active); `O=C(NNC(=S)NCCc1ccccc1)c1ccc(OCc2nc3ccc(Cl)cc3[nH]2)cc1`: 88.9%.
`Clc1cccc(N/N=C/c2c[nH]c3ccccc23)n1`: the growth was 13.8%.
For the compound `O=C(CSc1nc2ccccc2c(=O)[nH]1)NCCN1CCCCC1`, the growth was 94.4%.
For `O=C(CSc1nc2ccccc2c(=O)n1-c1ccc(Cl)cc1)Nc1ccc(-c2nc3ccc([N+](=O)[O-])cc3[nH]2)cc1` the value was 85.7%.
Next, `O=S(=O)(c1nc(-c2ccc(Br)cc2)oc1-c1ccc(Cl)cc1)N1CCCC(O)C1` (centres undefined): 31.4%.
